Bioassay records from PubChem BioAssay.
CRFR2-BP ag – CRF-BP/CRF-R2 complex agonism | HEK293 CRF-R2/CRF-BP, calcium dye fluorescence (FLIPR); percent of saturating CRF peptide response | activation, % at 13.2 µM | actives 0.46% (n = 350,000);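 active = activation of at least 50%, plus an integration ratio under a set limit after plate pattern correction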;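 also: plate controls were neutral control wells without compound for no effect and CRF at EC100 for full effect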
hiPSC survival – enhancers of human iPSC single-cell survival; hiPSC single-cell survival, ATPlite luminescence; 100% = ROCK inhibitor wells, 0% = DMSO; survival enhancement, % at 20 µM; actives 0.044% (n = 360,000); in the data active = survival enhancement above about 18%;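 also: cells exposed to compounds for 16 hours before the ATP read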
SKN-1 inh – inhibitors of C. elegans SKN-1 | C. elegans VP596 Pgst-4::GFP/RFP ratio, acrylamide-induced, 24 h | inhibition, % at 21.8 µM | actives 0.49% (n = 360,000);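 active = interference check ratio from 0.5 to 1.5 plus GFP to RFP signal ratio inhibition reaching or exceeding a fixed threshold, cut at about 30% in these data, passing the limit was not always enough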
H9c2 TAG inh – inhibitors of triacylglycerol accumulation. inhibition, % at 12.5 µM. actives 0.66% (n = 230,000). AID 651582. H9c2 cells, Nile Red lipid (TAG) fluorescence; cells loaded with 200 µM oleic acid;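 active = pattern-corrected inhibition of lipid staining of at least 50% with the nuclear-stain viability signal not falling by more than 50%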;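 also: 0% = DMSO wells and 100% = triacsin C control wells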
CRFBP-R2 block – blocks CRF-induced signaling of the CRF-BP/CRF-R2 complex. actives 0.59% (n = 350,000). AID 588475. inhibition, % at 11.8 µM. HEK293 CRF-R2/CRF-BP, CRF-induced calcium fluorescence;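 active = inhibition of the ligand-induced calcium signal above about 50% at the single tested concentration, limit read from the data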
H9c2 protect – myocardial damage modulation in H9c2 cells. AID 588492. H9c2 cardiomyocytes, H2O2 injury protection, ATPLite, 2 h. protection from H2O2 cell death, % at 20 µM. actives 0.63% (n = 360,000);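 active = compounds giving at least 50% protection of heart cells from peroxide-induced death in the single-dose screen, raw or plate-pattern-corrected value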;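 also: 0% = DMSO wells with peroxide and 100% = DMSO wells without peroxide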
Starred values were filed as active, the others as inactive. Only some compounds are listed: those with a hit (about 2.5% of all), similar ones and a draw of the others.

O=C(Nc1nc2c(F)cc(F)cc2s1)c1ccccn1 was read as CRFR2-BP ag 5, hiPSC survival -1, SKN-1 inh 37*, H9c2 TAG inh 46, CRFBP-R2 block 1 and H9c2 protect -8.
For O=C(Nc1cccc(S(=O)(=O)N2CCCCC2)c1)c1ccccn1 the results were CRFR2-BP ag 5, hiPSC survival 0, SKN-1 inh 16, H9c2 TAG inh -29, CRFBP-R2 block -9 and H9c2 protect -4.
Cc1cc(NC(=O)CCc2ccc(C)o2)no1 was read as CRFR2-BP ag 0, hiPSC survival 4, SKN-1 inh 31*, H9c2 TAG inh -4, CRFBP-R2 block 0 and H9c2 protect 2.
`O=C(COc1ccccc1Cl)NC(=S)Nc1ccccc1N1CCCC1` gave CRFR2-BP ag 0, hiPSC survival -1, SKN-1 inh 10, CRFBP-R2 block -21 and H9c2 protect -11.
Screening CC(C)c1ccc(NC(=O)C2(C)Cc3c(-c4ccccc4)ccnc3O2)cc1 (stereo unspecified) returned hiPSC survival 5, SKN-1 inh -4, H9c2 TAG inh -18 and H9c2 protect -12.
Cc1nc(-c2cccc(NC(=O)C(C)Oc3ccccc3)c2)cs1 (stereo unspecified) was read as CRFR2-BP ag 0, hiPSC survival -1, SKN-1 inh 11, H9c2 TAG inh -6, CRFBP-R2 block 0 and H9c2 protect 5.
C/C(=N\OC(=O)c1ccc(OC(C)C)cc1)c1ccc(C)c(C)c1 was read as CRFR2-BP ag -2, hiPSC survival 3, SKN-1 inh 19, H9c2 TAG inh -19, CRFBP-R2 block 73* and H9c2 protect -19.
O=C1NC(=S)S/C1=C\c1cc(Cl)ccc1Cl was read as CRFR2-BP ag 30, hiPSC survival 0, SKN-1 inh -13, H9c2 TAG inh 8, CRFBP-R2 block 70* and H9c2 protect -19.
For CCCN1C(=O)c2ccccc2NC1c1ccc(OC)c(CSc2ccccn2)c1 (stereo unspecified) the results were CRFR2-BP ag -2, hiPSC survival 2, SKN-1 inh 5, CRFBP-R2 block 50* and H9c2 protect 1.
`CCOC(=O)C1=CCC(c2ccc(C#N)cc2)N(S(=O)(=O)c2ccc(C)cc2)C1` (stereo unspecified) gave hiPSC survival 2, SKN-1 inh -2 and H9c2 protect 8.
Screening COc1ccc(OC)c(NC(=O)N2CCCC(C(=O)c3ccccc3OC)C2)c1 (stereo unspecified) returned CRFR2-BP ag -3, hiPSC survival 0, SKN-1 inh -9, H9c2 TAG inh -26, CRFBP-R2 block -2 and H9c2 protect -4.
Screening CC(C)(C)NC(=O)CN(C(=O)CCC(=O)Nc1nccs1)c1cccc(C(F)(F)F)c1 returned CRFR2-BP ag 3, hiPSC survival 0, SKN-1 inh 35*, CRFBP-R2 block 7 and H9c2 protect 10.
For O=C(COc1ccc(Cl)cc1)NNC(=O)c1ccccn1 the results were CRFR2-BP ag 0, hiPSC survival 2, SKN-1 inh -6, H9c2 TAG inh 1, CRFBP-R2 block 10 and H9c2 protect 29.
For NC(=O)c1ccc(NC(=O)CNC(c2ccccc2)c2ccccc2)cc1 the results were CRFR2-BP ag -1, hiPSC survival 0, SKN-1 inh -9, CRFBP-R2 block 9 and H9c2 protect -2.
`CC1(C)OC(=O)C2=C(C[C@@H](C3CCCCC3)O[C@H]2c2ccccc2)O1` gave hiPSC survival 1 and SKN-1 inh 2.
Screening C=C(C)Cn1c2ccc(NC(=O)NCc3ccc(F)cc3)cc2c(=O)n1C returned hiPSC survival 1, SKN-1 inh 19, H9c2 TAG inh -21 and H9c2 protect -3.
`Cc1cccc(C(=O)Nc2nnc(-c3ccco3)o2)c1` gave CRFR2-BP ag -2, hiPSC survival 2, SKN-1 inh 7, H9c2 TAG inh 16, CRFBP-R2 block 13 and H9c2 protect 37.
Screening COc1cc(C=O)ccc1OCCOCCOc1ccc(Cl)cc1Cl returned CRFR2-BP ag -2, hiPSC survival 1, SKN-1 inh -13, H9c2 TAG inh -13, CRFBP-R2 block 69* and H9c2 protect -18.
Screening COc1ccc(C(=O)NCC(=O)N2CCN(C(=O)c3ccco3)CC2)cc1 returned CRFR2-BP ag 316*, hiPSC survival 1, SKN-1 inh 0, H9c2 TAG inh -11, CRFBP-R2 block -286 and H9c2 protect 1.
`COc1ccc(N(Cc2cc3cc(OC)ccc3[nH]c2=O)C(=O)c2cccnc2)cc1` gave CRFR2-BP ag 0, hiPSC survival -1, SKN-1 inh 3, H9c2 TAG inh 20, CRFBP-R2 block -1 and H9c2 protect 109*.
Screening Cc1cccc(C)c1-n1nnnc1C(c1ccnc2ccccc12)N1CCN(c2ccccc2F)CC1 (stereo unspecified) returned hiPSC survival 0 and SKN-1 inh 9.
`Cc1cccc(C)c1NC(=O)CN(c1c(C)cccc1C)S(C)(=O)=O` gave CRFR2-BP ag -1, hiPSC survival -1, SKN-1 inh 4, H9c2 TAG inh -12, CRFBP-R2 block -4 and H9c2 protect -1.
`O=C(Nc1ccc2nc(N3CCOCC3)sc2c1)c1cc2ccccc2o1` gave CRFR2-BP ag -2, hiPSC survival 0, SKN-1 inh 14, H9c2 TAG inh 38, CRFBP-R2 block 13 and H9c2 protect 68*.
Screening CCC(C)c1ccc(S(=O)(=O)N2CCN(CC(O)COCC3CCCO3)CC2)cc1 (stereo unspecified) returned CRFR2-BP ag 1, hiPSC survival 1, SKN-1 inh -1, H9c2 TAG inh -4, CRFBP-R2 block 64* and H9c2 protect -6.
`CC(C)CC(NC(=O)/C(=C/c1ccco1)NC(=O)c1ccc(Br)o1)C(=O)O` (stereo unspecified) gave CRFR2-BP ag 3, hiPSC survival -1, SKN-1 inh -5, CRFBP-R2 block 58* and H9c2 protect 9.
CCN1C(=O)/C(=C/C=C2/Sc3ccccc3N2CCO)SC1=S was read as CRFR2-BP ag 15, hiPSC survival -1, SKN-1 inh 29, H9c2 TAG inh -4, CRFBP-R2 block -17 and H9c2 protect 8.
`COC(=O)c1ccc(-c2n[nH]c(=O)c3ccccc23)cc1` gave CRFR2-BP ag 0, hiPSC survival 0, SKN-1 inh 13, H9c2 TAG inh 7, CRFBP-R2 block -10 and H9c2 protect 1.
Screening CCCC1=Nc2cc(C(=O)NCCCOC(C)C)ccc2Sc2ccccc21 returned CRFR2-BP ag 1, hiPSC survival -1, SKN-1 inh 2, H9c2 TAG inh 40, CRFBP-R2 block -39 and H9c2 protect -6.
